Measurements taken from ChEMBL document CHEMBL1961873, “Compounds: GSK PKIS; Assays: Nanosyn kinase panel” (2012).

Legend:
[1] = biological target: Protein kinase C gamma type (Homo sapiens) (UniProt P05129); details: at 1 µM;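 further: each value is an averaged percent inhibition of the enzyme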
[2] = biological target: T1, Protein kinase C iota type (Homo sapiens) (UniProt P41743); details: at 0.1 µM
T1 sequence (whole entry): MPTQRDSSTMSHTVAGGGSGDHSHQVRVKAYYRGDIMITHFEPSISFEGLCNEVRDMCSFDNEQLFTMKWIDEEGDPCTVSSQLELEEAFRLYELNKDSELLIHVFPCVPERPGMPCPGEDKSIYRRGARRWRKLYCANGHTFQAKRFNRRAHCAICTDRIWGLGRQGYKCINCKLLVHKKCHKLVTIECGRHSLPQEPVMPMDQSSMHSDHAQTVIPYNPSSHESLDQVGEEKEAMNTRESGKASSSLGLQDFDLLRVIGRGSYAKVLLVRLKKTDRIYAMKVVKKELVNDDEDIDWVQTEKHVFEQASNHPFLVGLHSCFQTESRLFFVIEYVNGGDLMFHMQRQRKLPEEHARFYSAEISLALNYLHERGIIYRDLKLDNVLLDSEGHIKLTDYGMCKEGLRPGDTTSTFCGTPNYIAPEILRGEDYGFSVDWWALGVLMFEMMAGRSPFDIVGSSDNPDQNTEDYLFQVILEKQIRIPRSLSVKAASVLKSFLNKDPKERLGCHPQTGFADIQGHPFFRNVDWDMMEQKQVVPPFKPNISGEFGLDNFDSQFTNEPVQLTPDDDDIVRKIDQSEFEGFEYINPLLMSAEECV

[3] = biological target: T1, Protein kinase C iota type (Homo sapiens); details: at 1 µM
[4] = biological target: Protein kinase C theta type (Homo sapiens) (UniProt Q04759); details: at 0.1 µM
Protein kinase C theta type (Homo sapiens), sequence (Q04759 whole entry, looked up): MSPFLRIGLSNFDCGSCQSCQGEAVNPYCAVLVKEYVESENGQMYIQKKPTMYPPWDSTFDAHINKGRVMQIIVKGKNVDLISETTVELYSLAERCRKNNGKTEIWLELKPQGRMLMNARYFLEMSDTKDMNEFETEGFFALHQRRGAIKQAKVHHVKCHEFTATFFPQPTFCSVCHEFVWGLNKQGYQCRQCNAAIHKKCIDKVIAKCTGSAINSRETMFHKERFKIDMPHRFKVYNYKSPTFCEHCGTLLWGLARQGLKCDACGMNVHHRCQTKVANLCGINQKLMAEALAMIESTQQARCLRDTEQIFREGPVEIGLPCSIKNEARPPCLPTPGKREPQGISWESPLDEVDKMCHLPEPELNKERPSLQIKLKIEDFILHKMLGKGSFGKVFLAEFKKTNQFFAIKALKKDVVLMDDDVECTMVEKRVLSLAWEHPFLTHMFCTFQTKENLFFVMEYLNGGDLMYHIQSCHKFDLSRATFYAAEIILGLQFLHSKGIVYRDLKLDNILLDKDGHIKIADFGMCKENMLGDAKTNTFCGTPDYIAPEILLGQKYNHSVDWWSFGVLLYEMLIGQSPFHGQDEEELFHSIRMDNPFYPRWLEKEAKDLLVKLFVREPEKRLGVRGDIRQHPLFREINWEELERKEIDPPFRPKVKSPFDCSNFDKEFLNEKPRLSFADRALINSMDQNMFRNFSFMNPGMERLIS

[5] = biological target: Protein kinase C theta type (Homo sapiens) (UniProt Q04759); details: at 1 µM
[6] = biological target: Protein kinase C beta type (Homo sapiens) (UniProt P05771); details: at 0.1 µM
Protein kinase C beta type (Homo sapiens), sequence (P05771 2-671 limits assumed): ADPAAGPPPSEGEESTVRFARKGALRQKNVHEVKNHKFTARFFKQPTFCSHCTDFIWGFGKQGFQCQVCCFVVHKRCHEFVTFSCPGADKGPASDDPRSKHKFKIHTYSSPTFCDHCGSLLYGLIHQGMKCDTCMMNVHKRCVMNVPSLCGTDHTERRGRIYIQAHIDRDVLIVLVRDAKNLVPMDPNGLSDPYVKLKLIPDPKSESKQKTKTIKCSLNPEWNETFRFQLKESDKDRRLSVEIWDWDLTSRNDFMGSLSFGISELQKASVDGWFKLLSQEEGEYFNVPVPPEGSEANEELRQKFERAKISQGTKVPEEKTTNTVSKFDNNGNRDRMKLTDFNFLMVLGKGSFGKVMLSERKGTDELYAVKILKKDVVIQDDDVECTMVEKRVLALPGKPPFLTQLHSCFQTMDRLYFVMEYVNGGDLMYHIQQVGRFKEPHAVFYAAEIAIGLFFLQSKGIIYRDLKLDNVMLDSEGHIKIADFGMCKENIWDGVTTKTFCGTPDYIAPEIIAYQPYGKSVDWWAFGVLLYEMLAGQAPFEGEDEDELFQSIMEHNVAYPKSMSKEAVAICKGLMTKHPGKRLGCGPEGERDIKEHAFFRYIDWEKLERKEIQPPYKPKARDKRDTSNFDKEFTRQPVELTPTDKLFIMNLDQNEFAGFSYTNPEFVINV

[7] = biological target: Protein kinase C beta type (Homo sapiens) (UniProt P05771); details: at 1 µM
[8] = biological target: T2, Serine/threonine-protein kinase D1 (Homo sapiens) (UniProt Q15139); details: at 0.1 µM
T2 sequence (whole entry): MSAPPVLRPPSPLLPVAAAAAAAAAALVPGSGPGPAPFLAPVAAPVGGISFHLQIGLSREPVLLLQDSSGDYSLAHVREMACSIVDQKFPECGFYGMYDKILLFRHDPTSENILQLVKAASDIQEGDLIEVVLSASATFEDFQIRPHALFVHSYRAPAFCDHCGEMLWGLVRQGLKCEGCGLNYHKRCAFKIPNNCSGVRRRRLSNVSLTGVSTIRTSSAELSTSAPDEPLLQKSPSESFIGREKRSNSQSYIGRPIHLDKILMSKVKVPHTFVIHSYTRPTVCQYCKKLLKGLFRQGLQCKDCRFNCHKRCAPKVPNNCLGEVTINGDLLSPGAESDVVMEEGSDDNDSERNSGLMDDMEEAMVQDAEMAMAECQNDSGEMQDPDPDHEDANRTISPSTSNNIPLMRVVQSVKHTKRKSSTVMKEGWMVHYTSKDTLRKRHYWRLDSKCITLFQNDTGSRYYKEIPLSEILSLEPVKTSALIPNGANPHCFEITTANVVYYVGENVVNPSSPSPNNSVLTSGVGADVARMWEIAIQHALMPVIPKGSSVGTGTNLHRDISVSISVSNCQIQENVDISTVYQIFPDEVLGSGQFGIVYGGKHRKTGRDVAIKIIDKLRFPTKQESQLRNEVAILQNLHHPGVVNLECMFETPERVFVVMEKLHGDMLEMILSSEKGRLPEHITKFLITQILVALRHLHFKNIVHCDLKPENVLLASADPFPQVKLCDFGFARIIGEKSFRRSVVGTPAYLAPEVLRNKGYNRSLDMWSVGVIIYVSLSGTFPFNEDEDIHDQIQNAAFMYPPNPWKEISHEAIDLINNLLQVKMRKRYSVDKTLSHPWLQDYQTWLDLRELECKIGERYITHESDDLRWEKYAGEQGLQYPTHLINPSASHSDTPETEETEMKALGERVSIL

[9] = biological target: T2, Serine/threonine-protein kinase D1 (Homo sapiens); details: at 1 µM
[10] = biological target: T3, Serine/threonine-protein kinase D2 (Homo sapiens) (UniProt Q9BZL6); details: at 0.1 µM
T3 sequence (whole entry): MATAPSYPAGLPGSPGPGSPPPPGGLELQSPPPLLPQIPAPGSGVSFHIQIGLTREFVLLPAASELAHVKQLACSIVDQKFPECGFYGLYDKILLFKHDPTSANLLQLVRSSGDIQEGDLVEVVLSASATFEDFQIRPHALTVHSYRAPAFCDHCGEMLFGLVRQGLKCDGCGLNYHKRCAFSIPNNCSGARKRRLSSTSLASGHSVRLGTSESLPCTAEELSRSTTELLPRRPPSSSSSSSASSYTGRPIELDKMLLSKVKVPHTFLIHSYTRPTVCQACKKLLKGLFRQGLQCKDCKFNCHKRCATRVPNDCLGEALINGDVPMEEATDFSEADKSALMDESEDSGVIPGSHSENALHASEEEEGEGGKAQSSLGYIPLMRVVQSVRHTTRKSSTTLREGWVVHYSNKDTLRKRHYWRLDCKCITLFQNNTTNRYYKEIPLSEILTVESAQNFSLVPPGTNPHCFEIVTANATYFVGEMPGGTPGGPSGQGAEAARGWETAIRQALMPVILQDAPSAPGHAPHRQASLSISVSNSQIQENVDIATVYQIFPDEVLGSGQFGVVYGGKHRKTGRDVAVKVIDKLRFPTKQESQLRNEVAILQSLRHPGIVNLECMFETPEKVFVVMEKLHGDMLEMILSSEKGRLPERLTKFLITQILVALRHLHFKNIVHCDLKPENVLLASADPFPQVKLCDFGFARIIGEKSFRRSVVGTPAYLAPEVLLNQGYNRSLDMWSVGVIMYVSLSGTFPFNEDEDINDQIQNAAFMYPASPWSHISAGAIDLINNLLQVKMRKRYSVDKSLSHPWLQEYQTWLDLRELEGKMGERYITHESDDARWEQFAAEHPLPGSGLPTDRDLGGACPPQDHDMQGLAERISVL

[11] = biological target: T3, Serine/threonine-protein kinase D2 (Homo sapiens); details: at 1 µM
[12] = biological target: T4, Serine/threonine-protein kinase D3 (Homo sapiens) (UniProt O94806); details: at 0.1 µM
T4 sequence (whole entry): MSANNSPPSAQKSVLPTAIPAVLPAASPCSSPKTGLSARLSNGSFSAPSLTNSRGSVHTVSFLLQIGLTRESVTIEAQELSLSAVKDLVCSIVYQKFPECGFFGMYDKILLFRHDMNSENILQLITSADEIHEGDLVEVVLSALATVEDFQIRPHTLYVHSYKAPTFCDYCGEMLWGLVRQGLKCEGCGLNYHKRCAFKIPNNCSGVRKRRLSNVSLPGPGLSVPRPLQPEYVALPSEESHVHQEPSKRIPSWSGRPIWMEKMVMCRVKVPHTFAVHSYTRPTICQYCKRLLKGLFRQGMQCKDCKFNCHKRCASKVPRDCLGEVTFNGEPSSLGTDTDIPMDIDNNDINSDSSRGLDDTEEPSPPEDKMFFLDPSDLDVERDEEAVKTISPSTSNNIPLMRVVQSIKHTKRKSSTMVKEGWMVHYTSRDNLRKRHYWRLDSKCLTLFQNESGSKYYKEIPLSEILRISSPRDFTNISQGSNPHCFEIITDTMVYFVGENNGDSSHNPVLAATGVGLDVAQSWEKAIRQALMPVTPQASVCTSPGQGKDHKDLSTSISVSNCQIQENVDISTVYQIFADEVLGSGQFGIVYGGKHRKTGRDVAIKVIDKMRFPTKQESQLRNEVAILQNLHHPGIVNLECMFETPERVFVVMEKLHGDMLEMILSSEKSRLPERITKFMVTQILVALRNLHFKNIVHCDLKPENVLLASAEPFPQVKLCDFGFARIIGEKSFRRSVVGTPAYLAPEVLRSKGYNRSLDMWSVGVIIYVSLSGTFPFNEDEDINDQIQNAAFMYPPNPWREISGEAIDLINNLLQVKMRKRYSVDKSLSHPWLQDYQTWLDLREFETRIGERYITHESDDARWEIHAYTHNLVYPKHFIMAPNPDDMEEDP

[13] = biological target: T4, Serine/threonine-protein kinase D3 (Homo sapiens); details: at 1 µM
[14] = biological target: T5, cGMP-dependent protein kinase 1 (Homo sapiens) (UniProt Q13976); details: at 0.1 µM
T5 sequence (whole entry): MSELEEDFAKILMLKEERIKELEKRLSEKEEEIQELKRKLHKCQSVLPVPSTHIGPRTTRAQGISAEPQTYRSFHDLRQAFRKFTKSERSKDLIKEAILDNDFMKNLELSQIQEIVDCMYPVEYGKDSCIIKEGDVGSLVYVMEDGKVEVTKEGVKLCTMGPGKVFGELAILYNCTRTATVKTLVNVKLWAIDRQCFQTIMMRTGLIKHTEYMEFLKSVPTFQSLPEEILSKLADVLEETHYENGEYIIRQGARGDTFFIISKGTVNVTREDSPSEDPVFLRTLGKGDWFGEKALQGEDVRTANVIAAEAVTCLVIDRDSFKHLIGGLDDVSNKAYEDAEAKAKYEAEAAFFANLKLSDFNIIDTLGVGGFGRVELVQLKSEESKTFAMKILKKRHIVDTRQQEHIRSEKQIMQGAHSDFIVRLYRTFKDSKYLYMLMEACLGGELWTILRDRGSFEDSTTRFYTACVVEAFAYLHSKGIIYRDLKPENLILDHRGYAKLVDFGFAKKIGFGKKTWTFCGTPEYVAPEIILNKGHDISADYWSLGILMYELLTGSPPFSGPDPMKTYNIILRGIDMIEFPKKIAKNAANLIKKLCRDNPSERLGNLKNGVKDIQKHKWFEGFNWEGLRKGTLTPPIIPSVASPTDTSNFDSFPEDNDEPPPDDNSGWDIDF

[15] = biological target: T5, cGMP-dependent protein kinase 1 (Homo sapiens); details: at 1 µM
[16] = biological target: T6, cGMP-dependent protein kinase 2 (Homo sapiens) (UniProt Q13237); details: at 0.1 µM
T6 sequence (whole entry): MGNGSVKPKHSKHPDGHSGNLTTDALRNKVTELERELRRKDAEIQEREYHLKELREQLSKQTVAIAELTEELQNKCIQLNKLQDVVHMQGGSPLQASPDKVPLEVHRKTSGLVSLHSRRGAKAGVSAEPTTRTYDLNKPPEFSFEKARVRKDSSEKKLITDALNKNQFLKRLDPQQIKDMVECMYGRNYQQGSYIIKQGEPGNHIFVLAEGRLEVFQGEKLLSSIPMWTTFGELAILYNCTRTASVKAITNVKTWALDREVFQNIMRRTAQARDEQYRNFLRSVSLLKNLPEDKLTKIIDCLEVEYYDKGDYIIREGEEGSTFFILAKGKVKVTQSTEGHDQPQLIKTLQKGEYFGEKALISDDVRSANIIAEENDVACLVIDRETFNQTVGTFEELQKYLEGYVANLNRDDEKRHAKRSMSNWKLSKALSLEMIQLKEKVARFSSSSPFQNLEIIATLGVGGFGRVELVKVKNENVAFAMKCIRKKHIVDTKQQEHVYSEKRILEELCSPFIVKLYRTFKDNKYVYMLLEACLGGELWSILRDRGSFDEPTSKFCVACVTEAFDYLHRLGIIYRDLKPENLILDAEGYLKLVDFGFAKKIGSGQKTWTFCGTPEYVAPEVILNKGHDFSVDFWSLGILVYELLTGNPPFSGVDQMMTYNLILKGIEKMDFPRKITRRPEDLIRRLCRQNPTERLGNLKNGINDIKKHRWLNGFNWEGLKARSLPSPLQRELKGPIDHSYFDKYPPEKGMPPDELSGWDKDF

[17] = biological target: T6, cGMP-dependent protein kinase 2 (Homo sapiens); details: at 1 µM
[18] = biological target: T7, cAMP-dependent protein kinase catalytic subunit PRKX (Homo sapiens) (UniProt P51817); details: at 0.1 µM
T7 sequence (whole entry): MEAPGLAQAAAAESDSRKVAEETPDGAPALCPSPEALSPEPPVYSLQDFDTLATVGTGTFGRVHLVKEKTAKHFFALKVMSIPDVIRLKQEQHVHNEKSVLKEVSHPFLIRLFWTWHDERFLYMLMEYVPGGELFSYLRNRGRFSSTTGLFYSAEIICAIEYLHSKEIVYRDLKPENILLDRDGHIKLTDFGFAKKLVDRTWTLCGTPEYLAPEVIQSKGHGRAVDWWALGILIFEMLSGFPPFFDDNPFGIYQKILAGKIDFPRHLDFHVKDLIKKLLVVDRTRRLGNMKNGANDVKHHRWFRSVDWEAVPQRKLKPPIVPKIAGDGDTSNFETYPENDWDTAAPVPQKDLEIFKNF

[19] = biological target: T7, cAMP-dependent protein kinase catalytic subunit PRKX (Homo sapiens); details: at 1 µM
[20] = biological target: Rho-associated protein kinase 1 (Homo sapiens) (UniProt Q13464); details: at 0.1 µM;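 further: values are mean percent inhibition of ROCK1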
Rho-associated protein kinase 1 (Homo sapiens), sequence (Q13464 2-1354 limits assumed): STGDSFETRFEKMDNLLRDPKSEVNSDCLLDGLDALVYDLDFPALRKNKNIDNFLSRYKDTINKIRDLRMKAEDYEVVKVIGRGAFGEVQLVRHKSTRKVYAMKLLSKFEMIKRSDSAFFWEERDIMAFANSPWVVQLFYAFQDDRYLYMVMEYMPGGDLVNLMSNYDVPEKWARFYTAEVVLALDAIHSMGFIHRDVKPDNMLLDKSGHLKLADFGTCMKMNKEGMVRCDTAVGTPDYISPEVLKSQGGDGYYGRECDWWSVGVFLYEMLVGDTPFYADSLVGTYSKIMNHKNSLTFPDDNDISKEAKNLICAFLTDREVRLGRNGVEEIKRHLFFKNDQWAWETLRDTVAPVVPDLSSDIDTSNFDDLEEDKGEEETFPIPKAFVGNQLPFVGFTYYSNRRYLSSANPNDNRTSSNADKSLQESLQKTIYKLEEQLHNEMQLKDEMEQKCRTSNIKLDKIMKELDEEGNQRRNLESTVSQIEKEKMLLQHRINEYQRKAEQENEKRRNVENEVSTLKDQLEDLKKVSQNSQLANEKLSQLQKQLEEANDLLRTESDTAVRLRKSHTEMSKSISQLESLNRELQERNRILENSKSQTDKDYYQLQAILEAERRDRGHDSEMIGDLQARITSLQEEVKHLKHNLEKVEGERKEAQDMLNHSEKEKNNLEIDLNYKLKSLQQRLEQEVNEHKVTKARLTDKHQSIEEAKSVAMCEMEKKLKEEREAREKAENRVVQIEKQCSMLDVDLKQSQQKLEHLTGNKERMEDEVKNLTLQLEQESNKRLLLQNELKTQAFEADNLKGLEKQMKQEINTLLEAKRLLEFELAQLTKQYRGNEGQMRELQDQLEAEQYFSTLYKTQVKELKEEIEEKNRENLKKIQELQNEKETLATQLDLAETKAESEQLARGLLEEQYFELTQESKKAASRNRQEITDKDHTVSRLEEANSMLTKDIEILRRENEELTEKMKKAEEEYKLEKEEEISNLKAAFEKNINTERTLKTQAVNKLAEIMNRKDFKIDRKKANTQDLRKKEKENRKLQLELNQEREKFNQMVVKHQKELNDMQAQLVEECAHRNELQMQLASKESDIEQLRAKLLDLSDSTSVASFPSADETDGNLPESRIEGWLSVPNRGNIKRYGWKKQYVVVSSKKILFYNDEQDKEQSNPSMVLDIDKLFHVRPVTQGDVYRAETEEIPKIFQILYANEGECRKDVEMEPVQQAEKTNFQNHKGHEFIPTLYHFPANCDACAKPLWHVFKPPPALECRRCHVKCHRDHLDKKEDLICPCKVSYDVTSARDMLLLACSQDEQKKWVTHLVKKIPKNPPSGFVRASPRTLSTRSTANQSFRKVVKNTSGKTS

Compound | inhibition [1] [%] | inhibition [2] [%] | inhibition [3] [%] | inhibition [4] [%] | inhibition [5] [%] | inhibition [6] [%] | inhibition [7] [%] | inhibition [8] [%] | inhibition [9] [%] | inhibition [10] [%] | inhibition [11] [%] | inhibition [12] [%] | inhibition [13] [%] | inhibition [14] [%] | inhibition [15] [%] | inhibition [16] [%] | inhibition [17] [%] | inhibition [18] [%] | inhibition [19] [%] | inhibition [20] [%]
NS(=O)(=O)c1ccc(N/N=C2\C(=O)Nc3ccc(Cl)cc32)cc1 | 4.85 | 1.02 | 0.75 | 2.29 | 4.86 | 0.92 | 1.29 | 2.46 | 7.47 | 3.87 | 5.28 | 3.58 | 5.68 | 2.65 | 6.01 | 3.85 | 5.8 | 4.2 | 7.86 | 0.31
c1ccc(Cc2nc3ccc(Nc4ncnc5ccccc45)cc3[nH]2)cc1 | 2.9 | 0.63 | 0.68 | 1.76 | 2.47 | 0.1 | 0.12 | 2.88 | 6.43 | 2.49 | 4.57 | 3.17 | 5.52 | 1.14 | 4.46 | 1.61 | 6.41 | 0.98 | 1.89 | 0.25
OCc1ccc(-c2nc(-c3ccccn3)c(-c3ccc4c(c3)OCO4)[nH]2)cc1 | 1.5 | 2.1 | 3.65 | 2.3 | 0.86 | 0.63 | 0.97 | 4.39 | 8.27 | 4.75 | 9.51 | 5.74 | 8.28 | 1.9 | 2.98 | 2.69 | 3.26 | 1.55 | 0.61 | 1.43
